From PubChem BioAssay (NCATS)
Records with an inconclusive call do not appear. Entries that show only a call come without a potency. Unmarked numbers belong to inactive results. Active and inactive are the calls of the source. Unless noted, the call rests on the fitted dose curve; in most records, active means well fitted curve in the direction sought with a large enough effect; inconclusive means small, poorly fitted or top-dose-only effect, or another doubt; inactive means no such curve, though single readings can be large; an effect the other way counts as inactive or inconclusive. Where a SMILES comes first, the peptide text is derived from it. Bridges are numbered along the chain shown (N, C = ends). [ ]: non-standard residue; d: D form. The star is where a group is joined. Dab(CH2SO3H) = N[C@@H](CCNCS(=O)(=O)O)C(=O)O; X3 = CC[C@@H](C)CCCCC(=O)*; Dab = NCC[C@H](N)C(=O)O

Assays:
[1] = molecular target: Voltage-gated inwardly rectifying potassium channel KCNH2 (Homo sapiens) (UniProt Q12809); assay: qHTS Assay for Small Molecule Inhibitors of the Human hERG Channel Activity (AID 588834);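 further: lower thallium flux fluorescence means stronger hERG block; nearly all actives have a fitted effect of over 50% in size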; further: potency means the concentration at half of the fitted maximal effect
In short: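 Thallium serves as surrogate for K+ influx through BacMam-delivered hERG in U2OS cells. Compounds are added for about 10 minutes after dye loading; stimulation buffer then starts flux, monitored kinetically on FDSS.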

[2] = S16 Schwann cell PMP22 intronic element firefly luciferase assay (AID 624032); further: series mostly up to about 58 µM; nearly all actives have a fitted effect of over 30% in size
In short: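 Luciferase reporter of PMP22 intronic-element expression in stably transfected S16 rat Schwann cells, read by ONE-Glo luminescence after 24 h compound exposure at 37 C. Activity scaled between DMSO (0%) and positive-control PTC124; concentration-effect curves quality-classified.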

[3] = molecular target: Luciferin 4-monooxygenase (Photinus pyralis) (UniProt P08659); assay: Biochemical firefly luciferase enzyme assay for NPC (AID 624030); further: nearly all actives have a fitted effect of over 70% in size; further: potency means the concentration at half of the fitted maximal effect
In short: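 Direct inhibition of firefly luciferase enzyme (10 nM final, 50 mM Tris Acetate) assessed by luminescence within 5 minutes. Percent activity scaled between DMSO and PTC124 positive control, with concentration-effect curves classified by fit quality and response.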

[4] = S16 Schwann cell viability assay (CellTiter-Glo assay) (AID 624031);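 further: native untransfected S16 rat Schwann cells; cellular ATP luminescence as a viability measure; series mostly up to about 58 µM; nearly all actives have a fitted effect of over 70% in size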
In short: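 Concentration-effect curves come from CellTiter-Glo luminescence of S16 rat Schwann cells after 24 h compound exposure. Each reading was normalized to DMSO wells (0%) and wells without cells, and curves were ranked by r2 and response magnitude.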

[5] = S16 Schwann cell PMP22 intronic element beta-lactamase assay (AID 624044; calls by dose curve; further: nearly all actives have a fitted effect of over 15% in size)
In short: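 Beta-lactamase reporter under a PMP22 intronic regulatory element in stable S16 rat Schwann cells; 24 h compound exposure. 460 nm blue signal normalized between DMSO (0%) and potassium clavulanate, with 535 nm FRET tracking viability; curves classed by r2 and response.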

Chain of Luciferin 4-monooxygenase (Photinus pyralis) (P08659 whole entry, looked up): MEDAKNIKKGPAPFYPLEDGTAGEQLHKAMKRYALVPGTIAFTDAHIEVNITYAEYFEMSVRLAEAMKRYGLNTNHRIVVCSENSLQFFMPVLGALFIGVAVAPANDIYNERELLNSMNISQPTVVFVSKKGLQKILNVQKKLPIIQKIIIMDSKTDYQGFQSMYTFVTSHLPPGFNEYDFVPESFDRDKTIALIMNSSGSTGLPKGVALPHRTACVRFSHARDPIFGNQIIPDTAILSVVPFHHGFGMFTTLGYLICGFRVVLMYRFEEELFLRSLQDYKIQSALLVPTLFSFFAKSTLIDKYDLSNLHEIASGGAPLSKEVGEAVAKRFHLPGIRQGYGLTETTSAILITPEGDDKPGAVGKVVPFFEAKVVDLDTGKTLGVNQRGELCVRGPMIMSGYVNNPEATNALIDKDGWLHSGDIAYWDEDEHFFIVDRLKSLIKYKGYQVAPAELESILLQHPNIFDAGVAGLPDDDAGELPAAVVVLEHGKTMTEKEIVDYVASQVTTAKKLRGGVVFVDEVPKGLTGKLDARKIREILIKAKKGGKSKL
Chain of Voltage-gated inwardly rectifying potassium channel KCNH2 (Homo sapiens) (Q12809 whole entry, looked up): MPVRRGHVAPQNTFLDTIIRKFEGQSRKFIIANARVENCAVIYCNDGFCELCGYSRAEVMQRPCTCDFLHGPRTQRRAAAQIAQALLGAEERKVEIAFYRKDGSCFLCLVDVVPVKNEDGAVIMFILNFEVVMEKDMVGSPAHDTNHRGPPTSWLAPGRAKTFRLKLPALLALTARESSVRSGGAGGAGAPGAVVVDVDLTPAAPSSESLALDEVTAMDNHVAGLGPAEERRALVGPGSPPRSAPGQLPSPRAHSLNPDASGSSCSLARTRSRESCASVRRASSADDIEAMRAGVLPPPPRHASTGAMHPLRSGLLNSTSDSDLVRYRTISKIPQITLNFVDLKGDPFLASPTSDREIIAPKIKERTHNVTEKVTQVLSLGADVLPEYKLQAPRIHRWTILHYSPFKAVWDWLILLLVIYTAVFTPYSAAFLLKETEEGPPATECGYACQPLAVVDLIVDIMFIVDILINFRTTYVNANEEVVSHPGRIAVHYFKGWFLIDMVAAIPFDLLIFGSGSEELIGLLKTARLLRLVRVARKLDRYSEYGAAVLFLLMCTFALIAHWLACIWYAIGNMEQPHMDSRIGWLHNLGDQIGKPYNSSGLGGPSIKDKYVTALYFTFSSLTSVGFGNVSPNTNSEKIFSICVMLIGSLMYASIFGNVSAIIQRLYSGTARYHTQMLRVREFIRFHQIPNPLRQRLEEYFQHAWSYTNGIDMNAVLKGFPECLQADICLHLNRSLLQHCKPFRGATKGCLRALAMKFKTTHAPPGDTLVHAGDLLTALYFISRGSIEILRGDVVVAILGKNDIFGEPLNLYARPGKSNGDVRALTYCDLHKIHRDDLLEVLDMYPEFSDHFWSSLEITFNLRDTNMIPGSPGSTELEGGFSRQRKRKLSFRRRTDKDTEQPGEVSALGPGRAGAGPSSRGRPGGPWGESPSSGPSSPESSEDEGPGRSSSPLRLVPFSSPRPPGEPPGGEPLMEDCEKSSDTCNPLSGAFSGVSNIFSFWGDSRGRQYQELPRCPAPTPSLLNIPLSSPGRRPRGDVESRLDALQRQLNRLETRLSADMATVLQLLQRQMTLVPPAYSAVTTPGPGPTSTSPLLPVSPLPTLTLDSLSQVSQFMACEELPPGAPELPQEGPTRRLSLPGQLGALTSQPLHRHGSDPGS

CC[C@H]1OC(=O)[C@H](C)[C@@H](O[C@H]2C[C@@](C)(OC)[C@@H](O)[C@H](C)O2)[C@H](C)[C@@H](O[C@@H]2O[C@H](C)C[C@H](N(C)C)[C@H]2O)[C@](C)(O)C[C@@H](C)/C(=N\OCOCCOC)[C@H](C)[C@@H](O)[C@]1(C)O
Potency [1]: inactive

CC1(C)S[C@@H]2[C@H](NC(=O)C(C(=O)O)c3ccsc3)C(=O)N2[C@H]1C(=O)O (stereo partly drawn)
Potency [1]: inactive

C=C[C@]1(C)C[C@@H](OC(=O)CSC(C)(C)CNC(=O)[C@H](N)C(C)C)[C@]2(C)[C@H](C)CC[C@]3(CCC(=O)[C@H]32)[C@@H](C)[C@@H]1O
Potency [1]: 7.08 µM (active)

CC[N+](CC)(CC)CCC(O)(c1ccccc1)C1CCCCC1 (stereo not drawn)
Potency [1]: inactive

CC(C)NCC1CCc2cc(CO)c([N+](=O)[O-])cc2N1 (stereo not drawn)
Potency [1]: inactive

CO[C@H]1C=CO[C@@]2(C)Oc3c(C)c(O)c4c(O)c(c5c(nc6cc(C)ccn65)c4c3C2=O)NC(=O)/C(C)=C\C=C[C@H](C)[C@H](O)[C@@H](C)[C@@H](O)[C@@H](C)[C@H](OC(C)=O)[C@@H]1C
Potency [1]: inactive

CC(C)(C)C1(O)CCN2CC3c4ccccc4CCc4cccc(c43)C2C1 (stereo not drawn)
Potency [1]: 2.82 µM (active)

N[C@H](C(=O)O)[C@@H]1CC(Cl)=NO1
Potency [1]: inactive

CCCCC(=O)N(Cc1ccc(-c2ccccc2-c2nn[nH]n2)cc1)[C@@H](C(=O)O)C(C)C
Potency [1]: inactive

C[C@@H]1[C@H](O)[C@@H](C)/C=C/C=C\C=C\C=C\C=C\C=C\C=C\[C@H](O[C@@H]2O[C@H](C)[C@@H](O)[C@H](N)[C@@H]2O)C[C@@H]2O[C@](O)(C[C@@H](O)C[C@@H](O)[C@H](O)CC[C@@H](O)C[C@@H](O)CC(=O)O[C@H]1C)C[C@H](O)[C@H]2C(=O)O (stereo in doubt)
Potency [1]: inactive

CCC(=O)O[C@@H]1CC(=O)O[C@H](C)C/C=C/C=C/[C@H](O)[C@H](C)C[C@H](CC=O)[C@H](O[C@@H]2O[C@H](C)[C@@H](O[C@H]3C[C@@](C)(O)[C@@H](OC(=O)CC)[C@H](C)O3)[C@H](N(C)C)[C@H]2O)[C@H]1OC
Potency [1]: inactive

CC(Oc1ccccc1)C(=O)N[C@@H]1C(=O)N2[C@@H]1SC(C)(C)[C@@H]2C(=O)O (stereo partly drawn)
Potency [1]: inactive

CO[C@H]1C=CO[C@@]2(C)Oc3c(C)c(O)c4c(O)c(c(/C=N/N5CCN(C6CCCC6)CC5)c(O)c4c3C2=O)NC(=O)/C(C)=C\C=C[C@H](C)[C@H](O)[C@@H](C)[C@@H](O)[C@@H](C)[C@H](OC(C)=O)[C@@H]1C
Potency [1]: inactive

CCCCCCC(O)C/C=C/CCCCCCCC(=O)O (stereo not drawn)
Potency [1]: inactive

CC(=O)OCC(=O)[C@@]1(O)CC[C@H]2[C@@H]3C[C@H](C)C4=CC(=O)C=C[C@]4(C)[C@H]3[C@@H](O)C[C@@]21C
Potency [1]: inactive

CO[C@@H]1[C@@H](O[C@@H]2O[C@H](C)[C@@H](O[C@H]3C[C@@](C)(O)[C@@H](OC(=O)CC(C)C)[C@H](C)O3)[C@H](N(C)C)[C@H]2O)[C@@H](CC=O)C[C@@H](C)C(=O)/C=C/C2OC2C[C@@H](C)OC(=O)C[C@H]1OC(C)=O (stereo partly drawn)
Potency [1]: inactive

CCc1ccc2c(c1)N(CC(C)CN(C)C)c1ccccc1S2 (stereo not drawn)
Potency [1]: 7.94 µM (active)

OCC(S)CS (stereo not drawn)
Potency [1]: inactive

CCCC(=O)O[C@]1(C(=O)COC(C)=O)CC[C@H]2[C@@H]3C[C@H](F)C4=CC(=O)C=C[C@]4(C)[C@@]3(F)[C@@H](O)C[C@@]21C
Potency [1]: inactive

CC[C@@H](C)CCCCC(=O)N[C@@H](CCNCS(=O)(=O)O)C(=O)N[C@H](C(=O)N[C@@H](CCNCS(=O)(=O)O)C(=O)N[C@H]1CCNC(=O)[C@H]([C@@H](C)O)NC(=O)[C@H](CCNCS(=O)(=O)O)NC(=O)[C@H](CCNCS(=O)(=O)O)NC(=O)[C@H](CC(C)C)NC(=O)[C@@H](CC(C)C)NC(=O)[C@H](CCNCS(=O)(=O)O)NC1=O)[C@@H](C)O (X3-[Dab(CH2SO3H)]T[Dab(CH2SO3H)][Dab][Dab(CH2SO3H)][dL]L[Dab(CH2SO3H)][Dab(CH2SO3H)]T; lactam 4-C)
Potency [1]: inactive

COc1cc([C@@H]2c3cc4c(cc3[C@@H](O[C@@H]3O[C@@H]5CO[C@@H](C)O[C@H]5[C@H](O)[C@H]3O)[C@H]3COC(=O)[C@H]23)OCO4)cc(OC)c1O
Potency [1]: inactive

CCC(=O)OCC(=O)[C@@]1(OC(=O)CC)[C@H](C)C[C@H]2[C@H]3[C@H]([C@@H](O)C[C@@]21C)[C@@]1(C)C=CC(=O)C=C1C[C@H]3Cl
Potency [1]: inactive

CC(=O)O[C@]1(C(C)=O)CC[C@H]2[C@@H]3CCC4=CC(=O)CC[C@]4(C)[C@@]3(F)[C@@H](O)C[C@@]21C
Potency [1]: inactive

C/C1=C2N=C(/C=C3N=C(/C(C)=C4\[N-][C@@](C)([C@@H]5N=C1[C@](C)(CCC(=O)NCC(C)OP(=O)(O)O[C@H]1[C@@H](O)[C@@H](n6cnc7cc(C)c(C)cc76)O[C@@H]1CO)[C@H]5CC(N)=O)[C@@](C)(CC(N)=O)[C@@H]4CCC(N)=O)[C@@](C)(CC(N)=O)[C@@H]\3CCC(N)=O)C(C)(C)[C@@H]/2CCC(N)=O.CC(=O)O.[Co] (stereo partly drawn)
Potency [1]: inactive

CC1(C)O[C@@H]2C[C@H]3[C@@H]4CCC5=CC(=O)C=C[C@]5(C)[C@H]4[C@@H](O)C[C@]3(C)[C@]2(C(=O)CO)O1
Potency [1]: inactive

CO[C@H]1C=CO[C@@]2(C)Oc3c(C)c(O)c4c(O)c(c5c(c4c3C2=O)=NC2(CCN(CC(C)C)CC2)N=5)NC(=O)/C(C)=C\C=C/[C@H](C)[C@H](O)[C@@H](C)[C@@H](O)[C@@H](C)[C@H](OC(C)=O)[C@@H]1C
Potency [1]: inactive

CCC1OC(=O)C[C@@H](O)[C@H](C)[C@@H](O[C@@H]2O[C@H](C)C[C@H](N(C)C)[C@H]2O)[C@@H](CC=O)C[C@@H](C)C(=O)/C=C/[C@]2(C)OC2C1C (stereo partly drawn)
Potency [1]: inactive

CC[C@@H](C(=O)[C@@H](C)[C@@H](O)[C@H](C)CCc1ccc(C)c(O)c1C(=O)O)[C@H]1O[C@](CC)([C@H]2CC[C@](O)(CC)[C@H](C)O2)C[C@@H]1C
Potency [1]: inactive

CO[C@H]1C[C@H](O[C@H]2[C@H](C)[C@@H](O[C@@H]3O[C@H](C)C[C@H](N(C)C)[C@H]3OC(C)=O)[C@@H](C)C[C@]3(CO3)C(=O)[C@H](C)[C@@H](OC(C)=O)[C@@H](C)[C@@H](C)OC(=O)[C@@H]2C)O[C@@H](C)[C@@H]1OC(C)=O
Potency [1]: inactive

CCOC(=O)C1=CC2(CC)CCCN3CCc4c(n1c1ccccc41)C32 (stereo not drawn)
Potency [1]: 0.0891 µM (active)

CC(=O)OCC(=O)[C@@]12OC3(CCCC3)O[C@@H]1C[C@H]1[C@@H]3CCC4=CC(=O)C=C[C@]4(C)[C@@]3(F)[C@@H](O)C[C@@]12C
Potency [1]: inactive

CCOC(=O)O[C@]1(C(=O)COC(=O)CC)CC[C@H]2[C@@H]3CCC4=CC(=O)C=C[C@]4(C)[C@H]3[C@@H](O)C[C@@]21C
Potency [1]: inactive

C[C@]12CCC(=O)C=C1CC[C@@H]1[C@@H]2[C@@H](O)C[C@@]2(C)[C@H]1CC[C@]2(O)C(=O)COP(=O)(O)O
Potency [2]: inactive

COC(=O)CCC(=O)CN
Potency [2]: inactive

NC1C2CN(c3nc4c(cc3F)c(=O)c(C(=O)O)cn4-c3ccc(F)cc3F)CC12 (stereo not drawn)
Potency [1]: inactive | Potency [3]: inactive | Potency [4]: inactive | Potency [2]: inactive | Potency [5]: inactive

C#CCOc1ccc2c(C)cc(=O)oc2c1
Potency [1]: inactive | Potency [3]: inactive | Potency [4]: inactive | Potency [2]: inactive | Potency [5]: inactive

CC(C(=O)O)c1ccc(N2Cc3ccccc3C2=O)cc1 (stereo not drawn)
Potency [1]: inactive | Potency [3]: 0.181 µM (active) | Potency [4]: inactive | Potency [5]: inactive

Nc1c(Br)cc(Br)cc1CNC1CCC(O)CC1 (stereo not drawn)
Potency [1]: inactive | Potency [3]: inactive | Potency [4]: inactive | Potency [2]: inactive | Potency [5]: inactive

Cc1cc(C(=O)NNCc2ccccc2)no1
Potency [1]: inactive | Potency [3]: inactive | Potency [4]: inactive | Potency [2]: inactive | Potency [5]: inactive
